Source: PubChem
TROY signal inh: TROY signaling inhibition | Q293 LMP1-TROYcd NF-kB luciferase reporter, 4 h | inhibition, % at 10 µM | 360,000 compounds, 0.98% hits | AID 1347056;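 active = compounds whose plate-normalised and pattern-corrected inhibition of the luciferase reporter signal at the single screening dose is 50% or more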
TRAIL sens C8: caspase-8 TRAIL sensitization | NB7+C8 cells + TRAIL, ATPlite viability luminescence | inhibition (viability loss, TRAIL sensitization), % at 10 µM | 360,000 compounds, 1% hits;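 active = compounds causing at least 50% loss of cell viability in the single-dose screen, relative to plate controls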
HSP90 refold inh: inhibitors of HSP90 luciferase refolding in rabbit reticulocyte lysate; luciferase refolding luminescence, 3 h; inhibition, % at 5.6 µM; 290,000 compounds, 0.91% hits; AID 1789;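 active = inhibition above the screen-wide mean plus 3 SD, computed separately per campaign, cut at about 16% in these data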;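 note: 0% = DMSO wells and 100% = 60 µM geldanamycin wells; inhibitors lower the luminescence because luciferase stays unfolded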
TWEAK-Fn14 inh: blocks TWEAK-Fn14 interaction in a reporter cell assay; 360,000 compounds, 2% hits; AID 1159606; inhibition, % at 10 µM; TWEAK-stimulated Fn14 reporter cells, luciferase luminescence, 8 h; in the data active = inhibition above about 50%
aSyn UTR inh: MLPCN primary screen, SNCA 5' untranslated region. 300,000 compounds, 0.82% hits. alpha-synuclein 5'UTR reporter, inhibitor activity. inhibition, % (tested at 7.5 µM); in the data active = inhibition above about 60%;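 note: H4 neuroglioblastoma cells stably carrying SNCA 5'UTR luciferase fusion; 0% = DMSO wells and 100% = positive control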
HIF-2a inh: inhibitors of HIF-2a. 360,000 compounds, 0.72% hits. AID 624352. inhibition, % at 18.8 µM. 786-0 RCC cells HIF-2a reporter, luciferase luminescence, overnight;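 active = inhibition of the luminescence signal of 40% or more relative to plate controls, in a single-dose primary screen at 18.75 µM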
* hit, by the source's call. An excerpt weighted towards active compounds, which were near 3.9% of everything screened.

For S=C(Nc1ccccc1)N1CCN(C2CCCCC2)CC1 the results were TROY signal inh 60.1*, TRAIL sens C8 2.2, HSP90 refold inh 1.9, TWEAK-Fn14 inh 31.5, aSyn UTR inh -11.7 and HIF-2a inh -3.5.
Screening COc1ccc([C@H]2CN(c3ccc(OC)cc3)C(=O)[C@@H]2CC(=O)Nc2ccc(Br)cc2)cc1 returned TROY signal inh -3.4, TRAIL sens C8 3.6, TWEAK-Fn14 inh -7.1 and HIF-2a inh -20.1.
CCc1ccc(-c2cc(C)no2)cc1S(=O)(=O)N1CCN(c2ccccn2)CC1 was read as TROY signal inh 50.5*, TRAIL sens C8 -27.6, HSP90 refold inh 4.3, TWEAK-Fn14 inh -5.1, aSyn UTR inh -2.5 and HIF-2a inh 13.4.
For Oc1cccc(C=NCc2ccccc2)c1O the results were TROY signal inh -2.6, TRAIL sens C8 -0.4, HSP90 refold inh 3.7, TWEAK-Fn14 inh -7.2, aSyn UTR inh -18.4 and HIF-2a inh 9.6.
`O=[N+]([O-])c1ccc(NC(c2ccccc2)c2ccc3cccnc3c2O)cc1` (configuration not stated) gave TROY signal inh -0.5, TRAIL sens C8 23.8, TWEAK-Fn14 inh 4.4 and HIF-2a inh 20.5.
COc1ccccc1NC1=C(NC(C)=O)C(=O)c2ccccc2C1=O was read as TROY signal inh -13.1, TRAIL sens C8 -8.2, HSP90 refold inh -3.8, TWEAK-Fn14 inh -15.1, aSyn UTR inh -38.6 and HIF-2a inh 2.8.
O=C(Nc1ccc2c(c1)OCCO2)c1ccccc1F was read as TROY signal inh 8.2, TRAIL sens C8 48.5, HSP90 refold inh 13.9, TWEAK-Fn14 inh 53.3*, aSyn UTR inh 37.8 and HIF-2a inh -52.4.
Screening CCOC(=O)C1CCCN(c2ncnc3c2cnn3-c2cccc(C)c2)C1 (configuration not stated) returned TROY signal inh 20.2, TRAIL sens C8 10.4, HSP90 refold inh 1.0, TWEAK-Fn14 inh 39.8, aSyn UTR inh -20.4 and HIF-2a inh -27.9.
`Nn1c(SCC(=O)Nc2ccc3c(c2)OCCO3)nnc1-c1ccccn1` gave TROY signal inh 6.9, TRAIL sens C8 1.4, HSP90 refold inh 0.0, TWEAK-Fn14 inh 77.4*, aSyn UTR inh 8.7 and HIF-2a inh 3.0.
O=[N+]([O-])c1cccc(-c2nnc(-c3ccccc3)o2)c1 was read as TROY signal inh -38.7, TRAIL sens C8 4.5, HSP90 refold inh -2.1, TWEAK-Fn14 inh -21.1, aSyn UTR inh 67.9* and HIF-2a inh -294.1.
For CCc1cc2c(=O)[nH]c(-c3ccccn3)nc2s1 the results were TROY signal inh 17.8, TRAIL sens C8 52.7*, HSP90 refold inh 3.5, TWEAK-Fn14 inh 15.6, aSyn UTR inh inconclusive and HIF-2a inh -75.7.
`CC1(C)CC(=O)C(C=NCC(N)=O)=C(O)C1` gave TROY signal inh 5.0, TRAIL sens C8 2.8, HSP90 refold inh 2.9, TWEAK-Fn14 inh 3.2, aSyn UTR inh -31.6 and HIF-2a inh 5.6.
Screening O=c1[nH][nH]c2c1[C@@H](c1ccc(F)cc1)O[C@H](CCOCc1ccccc1)C2 returned TROY signal inh 2.2, TRAIL sens C8 -5.4, TWEAK-Fn14 inh -16.0 and HIF-2a inh 7.9.
For COc1ccc(S(=O)(=O)Nc2cc3c(C(C)=O)c(C)oc3c3ccccc23)cc1 the results were TROY signal inh 11.8, TRAIL sens C8 3.6, HSP90 refold inh 0.2, TWEAK-Fn14 inh -3.6, aSyn UTR inh 81.9* and HIF-2a inh 24.7.
`O=C(COc1ccccc1[N+](=O)[O-])Nc1ccc2oc(=O)ccc2c1` gave TROY signal inh -2.7, TRAIL sens C8 -14.2, HSP90 refold inh -2.6, TWEAK-Fn14 inh -19.3, aSyn UTR inh -39.7 and HIF-2a inh -5.1.
For COc1ccc(/C=N/NC(=O)c2cccc(C(=O)N/N=C/c3ccc(OC)c(OC)c3)n2)cc1OC the results were TROY signal inh -3.8, TRAIL sens C8 -6.3, HSP90 refold inh -2.8, TWEAK-Fn14 inh -17.1, aSyn UTR inh 12.8 and HIF-2a inh -2.7.
`CCC(=O)Nc1nnc(C)s1` gave TRAIL sens C8 -10.4, HSP90 refold inh 1.5, TWEAK-Fn14 inh 58.3*, aSyn UTR inh 15.8 and HIF-2a inh 0.4.
`CC1(C(=O)O)CCCN1C(=O)c1cccc2ccccc12` (configuration not stated) gave TROY signal inh 6.2, TRAIL sens C8 3.2, TWEAK-Fn14 inh 0.3 and HIF-2a inh 5.9.
